Screening results from PubChem BioAssay.
This is a sample that favours compounds with a hit; in the whole collection about 1.2% have one here.
N-glyco inh: increase of ERlucT glycosylation luciferase signal, primary screen, N-linked glycosylation inhibitor project, D54 ERlucT cells, luminescence, set 2 | D54 ERlucT glycosylation luciferase reporter, 24 h; percent of 100 nM tunicamycin response | AID 588692, 2011 | 0.23% of 360,000 active | reporter increase, % at 12.5 µM;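 active means mean luciferase reporter signal, scaled so untreated is 0 and the glycosylation-blocking control 100, at or above a set limit in every replicate; inconclusive means mean reaches the limit but not every replicate does; inactive means mean below the limit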;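 further: luciferase carries N-glycosylation sites so blocking glycosylation raises the light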
RAD54 branch: inhibitors of human RAD54 branch migration, primary screen, biochemical, fluorescence, single point; DNA repair and recombination protein RAD54-like (Homo sapiens), Q92698; RAD54 Holliday junction branch migration, FAM/BHQ fluorescence; inhibition, % at 10.4 µM; 0.14% of 360,000 active; AID 602329, 2012;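 active means mean normalized replicate activity at least 40 and at least half of replicates scoring 40 or more; inconclusive means only one of the two criteria met; inactive means mean below 40 and under half of replicates reaching 40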;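 further: inhibitors cause a drop in the FAM fluorescence signal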
CASP6 VEID inh: human caspase-6 inhibitors, primary screen, biochemical, VEID-R110 fluorescence, single point, set 2 | inhibition, % at 12.5 µM | purified caspase-6, Z-VEID-R110 cleavage fluorescence | P55212 | 0.53% of 350,000 active;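 active means mean inhibition across replicates at least about 35%, with every replicate also reaching that limit, limit read from the data; inconclusive means only one of the two criteria met; inactive means neither criterion met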
NSD2 inh: NSD2 histone methyltransferase inhibitors, primary screen, biochemical, AlphaScreen, single concentration, set 2 | NSD2 peptide methylation, 120 min | inhibition, % at 12.5 µM | 0.54% of 310,000 active | AID 743445, 2014; in the data active means inhibition above about 50%
Target sequence (O96028 whole entry, looked up): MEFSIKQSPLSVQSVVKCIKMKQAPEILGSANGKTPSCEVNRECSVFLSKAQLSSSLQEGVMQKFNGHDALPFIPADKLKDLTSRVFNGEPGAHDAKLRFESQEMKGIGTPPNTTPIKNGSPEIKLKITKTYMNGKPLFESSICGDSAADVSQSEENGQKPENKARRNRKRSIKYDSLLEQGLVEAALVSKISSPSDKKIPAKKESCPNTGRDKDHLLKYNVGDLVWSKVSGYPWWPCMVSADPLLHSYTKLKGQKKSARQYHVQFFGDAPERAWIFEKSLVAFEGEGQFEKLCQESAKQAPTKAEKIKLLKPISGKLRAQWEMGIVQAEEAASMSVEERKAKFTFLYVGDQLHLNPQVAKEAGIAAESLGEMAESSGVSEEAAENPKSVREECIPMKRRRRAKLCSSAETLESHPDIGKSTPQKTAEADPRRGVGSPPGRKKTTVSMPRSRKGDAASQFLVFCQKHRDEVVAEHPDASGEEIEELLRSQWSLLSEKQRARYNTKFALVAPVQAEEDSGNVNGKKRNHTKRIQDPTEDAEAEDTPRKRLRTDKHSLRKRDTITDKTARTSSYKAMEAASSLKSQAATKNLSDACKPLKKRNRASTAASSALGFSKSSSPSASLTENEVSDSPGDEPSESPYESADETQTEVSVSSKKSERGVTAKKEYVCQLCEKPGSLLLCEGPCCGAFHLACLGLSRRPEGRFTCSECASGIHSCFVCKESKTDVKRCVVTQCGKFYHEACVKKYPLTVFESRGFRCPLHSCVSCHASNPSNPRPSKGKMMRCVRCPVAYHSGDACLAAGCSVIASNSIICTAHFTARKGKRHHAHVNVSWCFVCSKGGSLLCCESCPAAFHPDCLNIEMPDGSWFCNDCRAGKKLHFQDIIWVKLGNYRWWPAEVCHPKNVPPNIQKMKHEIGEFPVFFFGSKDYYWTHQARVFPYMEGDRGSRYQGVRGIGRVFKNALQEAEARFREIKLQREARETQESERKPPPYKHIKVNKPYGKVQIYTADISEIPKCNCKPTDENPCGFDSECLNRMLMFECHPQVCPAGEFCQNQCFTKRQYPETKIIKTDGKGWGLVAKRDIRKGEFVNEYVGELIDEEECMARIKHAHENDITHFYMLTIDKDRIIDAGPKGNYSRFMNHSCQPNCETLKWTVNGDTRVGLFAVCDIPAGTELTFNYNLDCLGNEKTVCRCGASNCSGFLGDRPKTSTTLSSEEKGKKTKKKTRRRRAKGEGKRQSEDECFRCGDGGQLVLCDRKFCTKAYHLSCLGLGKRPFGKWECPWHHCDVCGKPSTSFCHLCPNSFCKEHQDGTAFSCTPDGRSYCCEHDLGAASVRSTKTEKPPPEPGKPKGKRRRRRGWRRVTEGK
RAD52 anneal inh: RAD52 DNA annealing inhibitors, primary screen, biochemical, FRET, single point, set 2 | DNA repair protein RAD52 homolog (Homo sapiens), P43351 | recombinant RAD52 DNA annealing, FRET fluorescence | 0.46% of 360,000 active | inhibition, % at 18.7 µM | AID 651710, 2012;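 active means every replicate showing at least 50% inhibition; inconclusive means mean inhibition at least 50% but not in every replicate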
Rad54 DNA ctr: DNA binding of candidate compounds, dose response, artefact control for RAD54 inhibitor project, biochemical, fluorescence polarization, cherry-pick; 8% of 460 active; shares compounds with RAD54 branch; AC50, µM (series often up to 35 µM); Acridine orange-DNA displacement, 20 min; AID 651673, 2012;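 active means signal drop giving an AC50 within twice the top valid tested concentration of each sample, actives reach about 35 µM in these data; inactive means activity opposite to expected, plus the rest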;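 further: polarization loss reports compound binding to salmon sperm DNA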
Large screens that a line does not name were inactive (follow-up assays come after a bar, where shown).

COc1ccccc1NC(=O)N1CCCCN2[C@H](CO)[C@H](c3ccc(-c4ccccc4)cc3)[C@H]2C1	RAD52 anneal inh 51.7 (no result: N-glyco inh, NSD2 inh)
COc1ccc(CN2CCOCC2)cc1OC	none (no result: CASP6 VEID inh, RAD52 anneal inh)
COc1cc2ccccc2cc1C(=O)N(CCN(C)C)c1nc2ccc(C)cc2s1	none
COc1ccc2c(c1)[C@H]1[C@H](CO2)[C@H](c2ccccc2)[C@]2(C)C(=O)Nc3cc(F)ccc3C(=O)N12	N-glyco inh 40.9 (no result: NSD2 inh)
O=S(=O)(c1ccccc1)N1CCCCN2[C@H](CO)[C@H](c3ccc(C#Cc4cccnc4)cc3)[C@@H]2C1	none (no result: N-glyco inh, NSD2 inh)
COc1cccc(NC(=O)N2C[C@H](O)COC[C@@H]3O[C@@H](CC(=O)NCc4ccccc4F)CC[C@H]32)c1	none (no result: N-glyco inh, CASP6 VEID inh, NSD2 inh, RAD52 anneal inh)
O=C(Nc1cccc(Br)c1)c1cc(S(=O)(=O)N2CCOCC2)cs1	RAD54 branch 52 | Rad54 DNA ctr inactive
CN(C)CCCN1c2ccccc2Sc2ccc(C(F)(F)F)cc21	none (no result: CASP6 VEID inh, NSD2 inh)
CO[C@H]1CN(C)C(=O)c2cc(C#N)ccc2OC[C@H]2O[C@@H](CC[C@H]2OC)CCN(C)C(=O)[C@@H]1C	none (no result: N-glyco inh, NSD2 inh)
CC(C)(C)N=Cc1c(O)ccc2oc3c(c12)CCCC3	none
C[C@@H]1CN([C@@H](C)CO)C(=O)c2cc(NC(=O)c3ccncc3)ccc2O[C@H]1CN(C)Cc1ccc(Cl)c(Cl)c1	none (no result: N-glyco inh, NSD2 inh)
COc1ccc2c(c1)[C@H]1[C@H](CO2)[C@H](c2ccccc2)[C@]2(C)C(=O)Nc3ccc(Br)cc3C(=O)N12	N-glyco inh 40.8 (no result: NSD2 inh)
CN(C)CCCNC(=O)C[C@H]1C[C@H](C(=O)N2CCCCC2)[C@@]2(C)c3[nH]c4cc(-c5ccco5)ccc4c3CCN2C1=O	none (no result: NSD2 inh)
NC(N)=Nc1nc(-c2ccccc2)c2cc(F)ccc2n1	RAD54 branch 55.9
CN1CCCC1CCNc1ccc2c(=O)c3ccccc3oc2c1 (stereo not given)	RAD54 branch 92 (no result: NSD2 inh) | Rad54 DNA ctr inactive
CCN(CC)CCn1c2ccccc2c2cnc(N=CN(C)C)c(C#N)c21	N-glyco inh inconclusive, RAD54 branch 97 (no result: CASP6 VEID inh, RAD52 anneal inh)
CCN1CCN(C(=S)Nc2ccc3nc(N4CCN(CC)CC4)cc(C)c3c2)CC1	RAD54 branch 61.7 (no result: CASP6 VEID inh, RAD52 anneal inh) | Rad54 DNA ctr inactive
CCN(CC)CCCNC(=O)C1CCN(c2ncnc3c2sc2cccc(F)c23)CC1	RAD54 branch 53 | Rad54 DNA ctr inactive
COc1ccc(Nc2c3c(nc4ccc(C)cc24)CCC3)cc1	RAD54 branch 54 (no result: CASP6 VEID inh) | Rad54 DNA ctr inactive
Cc1cccc(Nc2c3c(nc4ccccc24)CCC3)c1	none
COc1cccc(NC(=O)N[C@H]2CC[C@@H](CC(=O)Nc3ccccc3)O[C@H]2CO)c1	none (no result: N-glyco inh, NSD2 inh)
Cc1cccc2c(=O)c(C(=O)NCCc3ccccc3)c[nH]c12	none
Cc1ccccc1S(=O)(=O)N1[C@H](CO)[C@@H](c2ccc(C#CC3CCCC3)cc2)[C@@H]1C#N	none (no result: N-glyco inh, RAD54 branch, NSD2 inh)
CN(C)C(=O)c1cccc(-c2cnc3c(NC=O)cc(-c4ccccc4N(C)C)cn23)c1	none
CN(C)CCOc1nc(-c2ccccc2)nc2c1oc1ccccc12	N-glyco inh 114, RAD54 branch 81 (no result: CASP6 VEID inh, RAD52 anneal inh) | Rad54 DNA ctr inactive
O=C(C[C@H]1C=C[C@H](NC(=O)c2ccccn2)[C@H](CO)O1)NCc1cc(F)cc(F)c1	none (no result: N-glyco inh, NSD2 inh)
O=C(Nc1cccnc1)c1ccc(COc2ccccc2Br)o1	none (no result: CASP6 VEID inh, RAD52 anneal inh)
O=C(C[C@@H]1CC[C@@H](NC(=O)C2CC2)[C@@H](CO)O1)NC1CCC1	none (no result: N-glyco inh, NSD2 inh)
COc1ccc2nc(C)cc(Nc3ccc(C(=O)O)cc3)c2c1	none (no result: NSD2 inh)
CCC(=O)N1[C@@H]2c3cccc(=O)n3C[C@@H]2[C@@H](CO)[C@@H]1C(=O)NCc1ccccc1F	none (no result: N-glyco inh, NSD2 inh)
COc1ccccc1CNC(=O)c1cccs1	RAD54 branch 63 (no result: CASP6 VEID inh, RAD52 anneal inh) | Rad54 DNA ctr inactive
CCCC#Cc1ccc2c(c1)O[C@@H](CN(C)CC1CCCC1)[C@H](C)CN([C@H](C)CO)S2(=O)=O	none (no result: N-glyco inh, RAD54 branch, NSD2 inh)
